Experimental data: PubChem BioAssay (NCATS)
Results filed as inconclusive are left out. Entries that show only a call come without a potency. The source made the active and inactive calls. Calls come from the whole dose curve; as a rule, active = well fitted inhibition curve with a large enough effect; inconclusive = small, poorly fitted or top-dose-only effect; inactive = flat fitted curve, though single readings scatter.

biological target: Calcium and integrin-binding protein 1 (Homo sapiens) (UniProt Q99828); assay: Primary qHTS for Identification of Calcium Integrin Binding Protein 1 (CIB1) Competitor (AID 1508620); settings: CIB1-GST / FITC-alphaIIb peptide fluorescence polarization; series mostly up to 114 µM;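 note: GST tagged CIB1 binding a fluorescein labelled alphaIIb integrin peptide tracer; top concentration of the series differs between compounds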
Sequence (Q99828 whole entry, looked up): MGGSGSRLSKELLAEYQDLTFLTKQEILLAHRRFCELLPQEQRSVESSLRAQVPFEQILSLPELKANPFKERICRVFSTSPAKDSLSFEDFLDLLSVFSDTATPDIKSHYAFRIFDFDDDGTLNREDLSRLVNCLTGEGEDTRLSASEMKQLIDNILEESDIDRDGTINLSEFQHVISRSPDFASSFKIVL
How it was run: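 CIB1-GST (1 uM final) and compound incubated 15 min at room temperature before adding FITC-alphaIIb peptide tracer (100 nM final). Competition for binding read by fluorescence polarization (ex 480, em 540) after another 15 min at room temperature.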

SMILES	Potency
CN(C)C(=O)C1CCN(c2nc(-c3ccc(Br)cc3)cs2)CC1	inactive
COc1ccc(-c2ccc(=O)n(CC(=O)NCCc3ccccc3)n2)cc1OC	inactive
Cc1cc(C)nc(NC(=S)N2CCN(c3ccc(F)cc3F)CC2)c1	inactive
O=C1c2ccccc2C(=O)N1c1ccccn1	inactive
Cc1cc2c(s1)c1cnn(Cc3cccc4cccnc34)c(=O)c1n2C	inactive
CC(C)(C)OC(=O)N1CCN(c2ccc(NCc3cc(-c4ccc(C#N)cc4)co3)cc2)CC1	inactive
Cc1ccc(CN(C)c2ncnc3ccc(-c4ccc5c(c4)OCO5)cc23)o1	inactive
COc1ccc(COc2ccc(-c3nc4ccccc4[nH]3)cc2)cc1OC	inactive
N#Cc1c(-c2ccc(F)c(Br)c2)no[n+]1[O-]	inactive
COc1cccc(Nc2nn3c(=O)c4ccccc4nc3s2)c1	inactive
O=S1(=O)N=C(Sc2cc(C(F)(F)F)cc(C(F)(F)F)c2)c2ccccc21	inactive
Cc1ccc(NS(=O)(=O)c2ccc3c(c2)oc(=O)n3C)cc1C	inactive
Cc1ccsc1CNc1ncnc2ccc(-c3c(C)noc3C)cc12	inactive
CCOc1ccc(C(=O)Nc2ccc(-c3nc4ccccc4[nH]3)cc2)cc1	inactive
Cn1c2cc(Br)sc2c2cnn(Cc3ccc(F)cc3)c(=O)c21	inactive
O=[S+]([O-])(Nc1ccc2ccccc2c1)c1ccc(NCc2ccc(Cl)cc2O)cc1	inactive
O=C1CCCC2=C1C1(CCCC1)N=C(Nc1nc3cc(Br)ccc3o1)N2	inactive
COc1cc(-c2ccc3ncnc(NCc4ccc(C)o4)c3c2)cc(OC)c1OC	inactive
Cn1c2cc(B(O)O)sc2c2cnn(Cc3ccccc3F)c(=O)c21	inactive
O=C(O)c1ccccc1-c1noc(-c2ccccc2F)n1	inactive

SMILES	Potency
O=C(Nc1ccc(Cl)c(C(F)(F)F)c1)Nc1cccc(-c2ccncc2)n1	inactive
Cc1c(C(=O)OCC2CC2)[nH]c2c1C(=O)CC(c1ccco1)C2 (stereo not given)	inactive
CN(C)CCCNc1ncnc2ccc(-c3ccc4c(c3)OCO4)cc12	inactive
CC(=O)Nc1sc2c(c1-c1nc3ccccc3s1)CC(C)NC2 (stereo not given)	inactive
COc1ccc(N2C(=O)c3ccccc3S2(=O)=O)cc1	inactive
COc1ccc(C2Nc3ccccc3C(=O)N2CCCN(C)C)cc1COc1c(C)cc(NC(C)=O)cc1C (stereo not given)	inactive
CC1=C(C(=O)Nc2ccccc2)C(c2ccccc2Cl)N=C(Nc2nc3ccccc3o2)N1 (stereo not given)	inactive
Clc1ccc(CN(CCCNc2ncnc(NCCCc3cnc[nH]3)n2)c2ccc(Br)cn2)cc1Cl	inactive
Cc1cc(NS(=O)(=O)CCNC(=O)Cc2ccc(Cl)c(Cl)c2)no1	inactive
Cc1cc(C)n2ncc(C(=O)Nc3cc(Cl)cc(Cl)c3)c2n1	inactive
Cc1sc(C)c2c1C(=O)NS2(=O)=O	inactive
O=S(=O)(NCCNS(=O)(=O)c1c(F)cccc1F)c1ccc2c(c1)OCCO2	inactive
COc1ccc(CNc2ccc(S(=O)(=O)Nc3nccs3)cc2)c(O)c1	inactive
N#Cc1nc(Nc2ccc3ccccc3c2)nc(NC2CCCC2)n1	inactive
NC(=O)C1CCN(c2nc(-c3ccccc3-c3ccccc3)cs2)CC1	inactive
O=C(O)c1ccc2c(c1)C(=O)N([C@H](Cc1ccc(Cl)cc1)C(=O)O)C2=O	inactive
COc1cc(O)c(C(CC(=O)N2CCC(Cc3ccccc3)CC2)c2ccc3c(c2)OCO3)c(OC)c1 (stereo not given)	inactive
O=C1Nc2ccccc2/C1=C\c1cc(F)c(O)c(F)c1	inactive
Cc1cc(C)nc(NC(=S)N2CCN(c3ccc4occc4c3)CC2)c1	inactive
Cc1ccc(C)c(OCCn2c(CCNC(=O)C3CCCCC3)nc3ccccc32)c1	inactive
